A selection: hits, their analogues and other compounds. The true share with any hit is near 0.9%.
PPARg SRC3 recr: agonists of human PPARgamma SRC-3 coactivator recruitment | P37231 | biochemical PPARgamma/SRC-3 coactivator recruitment assay | activation, % at 8 µM | 200,000 tested, 0.26% active | AID 731; in the data active means activation above about 23%;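 further: 0% = DMSO and 100% = reference agonist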
PPARg SRC2 recr: agonists of SRC-2 recruitment by human PPARgamma; P37231; PPARgamma LBD-SRC-2 recruitment, biochemical; activation, % at 8 µM; 200,000 tested, 0.34% active; AID 1032; in the data active means activation above about 22%;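 further: 0% = vehicle and 100% = reference agonist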
SRC3 TRFRET art: TR-FRET artefact, counter-screen to PPARgamma/SRC-3 agonist assay; PPARgamma/SRC-3 format; hits give high values; TR-FRET ratio at 8 µM; 99,000 tested, 0.39% active; AID 1048
PPARg SRC1 recr: PPARgamma-driven SRC-1 recruitment agonism; PPARgamma-SRC-1 coactivator recruitment biochemical assay; activation, % at 8 µM; P37231; 200,000 tested, 0.41% active; in the data active means activation above about 19%;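 further: 0% = DMSO and 100% = reference agonist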
SRC1 TRFRET art: flags TR-FRET format artefacts in PPARgamma SRC-1 recruitment agonist screen; TR-FRET detection artefact counter-screen, emission ratio; hits give high values; TR-FRET ratio at 8 µM; 99,000 tested, 0.34% active; in the data active means TR-FRET ratio above about 2300
SRC2 TRFRET art: TR-FRET artefact, counter-screen to PPARgamma/SRC-2 agonist assay; hits give high values; TR-FRET ratio at 8 µM; 200,000 tested, 0.4% active
PPARg SRC2 ag: confirmation of agonists of SRC-2 recruitment by human PPARgamma | shares compounds with PPARg SRC3 recr | biochemical SRC-2 recruitment by PPARgamma | activation, % at 8 µM | 790 tested, 52% active | AID 1297; in the data active means activation above about 22%;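 further: 0% = vehicle alone and 100% = reference agonist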
PPARg SRC1 conf: human PPARgamma SRC-1 recruitment agonism, confirmation; shares compounds with PPARg SRC3 recr; PPARgamma–SRC-1 coactivator recruitment biochemical assay; activation, % at 8 µM; 790 tested, 43% active; AID 1300; in the data active means activation above about 20%;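 further: 0% = vehicle wells and 100% = reference agonist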
PPARg SRC3 conf: confirmation of agonists of SRC-3 recruitment by human PPARgamma | 790 tested, 29% active | activation, % at 8 µM | AID 1301 | shares compounds with PPARg SRC3 recr | biochemical PPARgamma-SRC-3 coactivator recruitment, agonist mode; in the data active means activation above about 24%;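 further: 0% = vehicle wells and 100% = reference agonist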
Target sequence (P37231 whole entry, looked up): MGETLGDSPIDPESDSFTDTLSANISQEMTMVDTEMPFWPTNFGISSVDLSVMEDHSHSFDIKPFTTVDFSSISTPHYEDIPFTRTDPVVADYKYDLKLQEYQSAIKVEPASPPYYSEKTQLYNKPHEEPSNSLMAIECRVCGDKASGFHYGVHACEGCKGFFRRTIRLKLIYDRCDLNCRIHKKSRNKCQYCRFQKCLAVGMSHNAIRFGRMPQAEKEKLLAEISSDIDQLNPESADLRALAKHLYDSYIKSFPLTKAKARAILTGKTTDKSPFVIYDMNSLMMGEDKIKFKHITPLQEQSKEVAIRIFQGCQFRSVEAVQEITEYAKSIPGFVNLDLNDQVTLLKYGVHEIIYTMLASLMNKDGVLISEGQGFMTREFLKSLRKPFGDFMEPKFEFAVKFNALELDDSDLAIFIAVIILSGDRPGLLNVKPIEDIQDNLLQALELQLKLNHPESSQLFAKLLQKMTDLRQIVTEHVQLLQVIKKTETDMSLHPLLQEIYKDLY
Target sequence (Q9Y6Q9 whole entry, looked up): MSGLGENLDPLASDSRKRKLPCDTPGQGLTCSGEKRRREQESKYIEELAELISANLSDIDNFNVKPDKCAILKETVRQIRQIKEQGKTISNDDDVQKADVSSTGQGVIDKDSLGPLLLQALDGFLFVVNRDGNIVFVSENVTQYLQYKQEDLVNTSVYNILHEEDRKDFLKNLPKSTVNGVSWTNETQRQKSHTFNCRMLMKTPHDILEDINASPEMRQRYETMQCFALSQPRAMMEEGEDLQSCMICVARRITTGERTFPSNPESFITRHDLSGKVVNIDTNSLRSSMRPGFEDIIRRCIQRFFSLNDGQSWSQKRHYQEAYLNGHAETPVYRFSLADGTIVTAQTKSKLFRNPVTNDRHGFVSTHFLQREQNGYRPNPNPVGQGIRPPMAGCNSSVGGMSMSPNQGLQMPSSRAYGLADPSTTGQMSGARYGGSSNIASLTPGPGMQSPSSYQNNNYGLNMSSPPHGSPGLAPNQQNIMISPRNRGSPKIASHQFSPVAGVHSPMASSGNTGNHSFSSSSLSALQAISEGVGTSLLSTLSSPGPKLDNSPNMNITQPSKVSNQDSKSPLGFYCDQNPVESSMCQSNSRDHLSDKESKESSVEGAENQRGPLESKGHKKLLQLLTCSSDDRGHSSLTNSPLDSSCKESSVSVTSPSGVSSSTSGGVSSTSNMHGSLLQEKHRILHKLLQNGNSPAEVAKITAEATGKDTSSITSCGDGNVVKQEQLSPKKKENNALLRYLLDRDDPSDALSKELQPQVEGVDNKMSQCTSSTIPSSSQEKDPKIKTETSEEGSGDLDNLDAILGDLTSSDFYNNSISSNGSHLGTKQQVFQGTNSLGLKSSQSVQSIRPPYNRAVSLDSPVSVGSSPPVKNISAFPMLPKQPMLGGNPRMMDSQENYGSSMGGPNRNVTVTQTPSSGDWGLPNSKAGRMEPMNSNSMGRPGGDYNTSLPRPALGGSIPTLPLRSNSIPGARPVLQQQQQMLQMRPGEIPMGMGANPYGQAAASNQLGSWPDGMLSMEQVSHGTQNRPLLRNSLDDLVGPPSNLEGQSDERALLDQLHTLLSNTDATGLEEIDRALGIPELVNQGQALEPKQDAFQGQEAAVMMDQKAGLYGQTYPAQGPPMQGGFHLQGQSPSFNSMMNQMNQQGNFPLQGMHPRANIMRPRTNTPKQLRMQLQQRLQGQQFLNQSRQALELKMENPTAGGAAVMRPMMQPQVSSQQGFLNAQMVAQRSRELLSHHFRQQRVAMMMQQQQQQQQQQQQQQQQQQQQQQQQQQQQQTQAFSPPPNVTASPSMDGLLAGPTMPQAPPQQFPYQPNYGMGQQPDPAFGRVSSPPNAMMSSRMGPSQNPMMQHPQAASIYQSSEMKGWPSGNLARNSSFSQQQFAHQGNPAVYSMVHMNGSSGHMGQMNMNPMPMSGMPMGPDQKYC
* hit, by the source's call. Unless noted, no stated cut-off is given here; in the data, active means TR-FRET ratio above about 2000; inactive means the rest.

For CC(=O)c1nc(N2C(=O)CC(Cc3cccc(C)c3)C2=O)sc1C (stereo not drawn) the results were PPARg SRC3 recr 19.5, PPARg SRC2 recr 10.0, PPARg SRC1 recr 19.6*, SRC2 TRFRET art 1783, PPARg SRC2 ag 9.8, PPARg SRC1 conf 8.1 and PPARg SRC3 conf 6.8.
Cc1ccc(S(=O)(=O)Nc2cnn(-c3ccccc3)c(=O)c2Cl)cc1 was read as PPARg SRC3 recr 27.5*, PPARg SRC2 recr 38.9*, SRC3 TRFRET art 2439*, PPARg SRC1 recr 34.5*, SRC1 TRFRET art 3010*, SRC2 TRFRET art 2289*, PPARg SRC2 ag 47.4*, PPARg SRC1 conf 35.1* and PPARg SRC3 conf 27.5*.
`COC(=O)c1sccc1NC(=O)c1cc(-c2cccc(C)c2)nc2ccccc12` gave PPARg SRC3 recr 12.7, PPARg SRC2 recr 25.9*, PPARg SRC1 recr 8.9, SRC2 TRFRET art 2058*, PPARg SRC2 ag 1.6, PPARg SRC1 conf 4.6 and PPARg SRC3 conf 2.0.
COC(=O)CCS(=O)(=O)c1nc(-c2ccccc2)cc(C(F)(F)F)n1 was read as PPARg SRC3 recr 8.6, PPARg SRC2 recr 5.2, PPARg SRC1 recr 21.4*, SRC2 TRFRET art 1639, PPARg SRC2 ag 7.5, PPARg SRC1 conf 16.1 and PPARg SRC3 conf 11.1.
COc1ccc(CC(=O)NCc2nnc(SCCOc3ccccc3)n2C)cc1 was read as PPARg SRC3 recr 3.1, PPARg SRC2 recr 10.1, PPARg SRC1 recr 18.8*, SRC2 TRFRET art 1523, PPARg SRC2 ag 3.2, PPARg SRC1 conf 1.5 and PPARg SRC3 conf 1.6.
For Cc1ccc(-n2c(SCC3CNC(=O)O3)nnc2-c2ccccc2)cc1C (stereo not drawn) the results were PPARg SRC3 recr 0.6, PPARg SRC2 recr 6.1, SRC3 TRFRET art 1609, PPARg SRC1 recr 4.4, SRC1 TRFRET art 1640 and SRC2 TRFRET art 1476.
Screening O=C(CSc1ncnc2c1oc1ccccc12)Nc1cccc(F)c1 returned PPARg SRC3 recr 43.1*, PPARg SRC2 recr 22.4*, PPARg SRC1 recr 25.3*, SRC2 TRFRET art 1746, PPARg SRC2 ag 29.9*, PPARg SRC1 conf 24.4* and PPARg SRC3 conf 19.6.
For c1ccc(CSc2ccc(-c3ccco3)nn2)cc1 the results were PPARg SRC3 recr -5.5, PPARg SRC2 recr -1.6, SRC3 TRFRET art 1530, PPARg SRC1 recr 1.4, SRC1 TRFRET art 1943 and SRC2 TRFRET art 1542.
CCOC(=O)CCCNC(=O)COC(=O)[C@@H]1CCCN1S(=O)(=O)c1ccc(Cl)cc1 was read as PPARg SRC3 recr 3.7, PPARg SRC2 recr -0.9, SRC3 TRFRET art 1632, PPARg SRC1 recr 0.9, SRC1 TRFRET art 1650 and SRC2 TRFRET art 1463.
Screening CCCc1cc(=O)oc2cc(C)cc(O)c12 returned PPARg SRC3 recr 27.1*, PPARg SRC2 recr 27.6*, PPARg SRC1 recr 18.7, SRC2 TRFRET art 2043*, PPARg SRC2 ag 20.9, PPARg SRC1 conf 13.5 and PPARg SRC3 conf 14.2.
O=C(Nc1nc2c(ccc3ccccc32)s1)c1cc([N+](=O)[O-])ccc1N1CCOCC1 was read as PPARg SRC3 recr -0.9, PPARg SRC2 recr -7.5, SRC3 TRFRET art 1643, PPARg SRC1 recr 3.5, SRC1 TRFRET art 2030 and SRC2 TRFRET art 1851.
CCCCCc1cc(O)c2c(C)cc(=O)oc2c1 was read as PPARg SRC3 recr 20.6, PPARg SRC2 recr 14.2, PPARg SRC1 recr 18.9*, SRC2 TRFRET art 1926, PPARg SRC2 ag 15.8, PPARg SRC1 conf 7.4 and PPARg SRC3 conf 11.8.
For O=c1c(Cl)c(N2CCN(S(=O)(=O)c3ccc(F)cc3)CC2)cnn1-c1cccc(Cl)c1 the results were PPARg SRC3 recr 45.4*, PPARg SRC2 recr 5.4, PPARg SRC1 recr 47.2*, SRC2 TRFRET art 1804, PPARg SRC2 ag 45.0*, PPARg SRC1 conf 38.8* and PPARg SRC3 conf 24.1*.
COC(=O)c1sc(N2C(=O)C(O)=C(C(=O)c3ccc(C)o3)C2c2ccc(F)cc2)nc1C (stereo not drawn) was read as PPARg SRC3 recr 19.8, PPARg SRC2 recr 26.4*, PPARg SRC1 recr 30.5*, SRC2 TRFRET art 2303*, PPARg SRC2 ag 30.0*, PPARg SRC1 conf 22.8* and PPARg SRC3 conf 19.0.
Cc1ccccc1OCC(=O)NC(=S)Nc1ccc2c3c(cccc13)CC2 was read as PPARg SRC3 recr 14.3, PPARg SRC2 recr 10.7, PPARg SRC1 recr 8.4 and SRC2 TRFRET art 1639.
For O=S(=O)(Cc1ccc(Cl)cc1)c1ccccc1-c1nnc(-c2ccccc2)o1 the results were PPARg SRC3 recr 17.4, PPARg SRC2 recr 25.7*, PPARg SRC1 recr 10.1, SRC2 TRFRET art 2006*, PPARg SRC2 ag 0.6, PPARg SRC1 conf 3.4 and PPARg SRC3 conf -0.2.
For CCOC(=O)c1sc(=S)n(-c2ccccc2)c1SC the results were PPARg SRC3 recr 3.3, PPARg SRC2 recr -1.1, PPARg SRC1 recr -2.8 and SRC2 TRFRET art 1626.
Screening CCOc1ccc2c(c1)nc(SCC(=O)c1ccc(Br)s1)n2C returned PPARg SRC3 recr 28.4*, PPARg SRC2 recr 28.8*, PPARg SRC1 recr 19.7*, SRC2 TRFRET art 1968, PPARg SRC2 ag 35.3*, PPARg SRC1 conf 25.6* and PPARg SRC3 conf 25.1*.
`Cc1cc(C)cc(-n2c3nc4ccccc4nc3c3c(=O)n(Cc4ccco4)cnc32)c1` gave PPARg SRC3 recr 8.5, PPARg SRC2 recr 7.1, PPARg SRC1 recr 0.9 and SRC2 TRFRET art 1412.
For COc1cccc2c1C(=O)c1c(O)c3c(c(O)c1C2=O)C[C@@](O)(C(=O)CO)C[C@@H]3O[C@H]1C[C@H](N)[C@H](O)[C@H](C)O1 the results were PPARg SRC3 recr 12.7, PPARg SRC2 recr 20.5, SRC3 TRFRET art 2006, PPARg SRC1 recr 28.3*, SRC1 TRFRET art 2222, SRC2 TRFRET art 1930, PPARg SRC2 ag 6.2, PPARg SRC1 conf -0.5 and PPARg SRC3 conf 5.9.
For Cc1cccc(NC(=O)CSc2ncnc3c2oc2ccccc23)c1 the results were PPARg SRC3 recr 13.9, PPARg SRC2 recr 19.2, PPARg SRC1 recr 10.9 and SRC2 TRFRET art 1711.
COc1ccc(-c2oc3ncn4nc(COc5ccccc5)nc4c3c2-c2ccc(OC)cc2)cc1 was read as PPARg SRC3 recr -1.1, PPARg SRC2 recr 4.5, PPARg SRC1 recr 0.3 and SRC2 TRFRET art 1710.
For COc1ccc(CN(Cc2cc3cccc(C)c3n3nnnc23)C(=O)N2CCOCC2)cc1 the results were PPARg SRC3 recr 3.7, PPARg SRC2 recr 10.2, SRC3 TRFRET art 1522, PPARg SRC1 recr -3.2, SRC1 TRFRET art 1832 and SRC2 TRFRET art 1640.
`Cc1cccc(CN2CCN(CC(=O)NCCCN3CCN(c4ccc(F)cc4)CC3)C2=O)c1` gave PPARg SRC3 recr 4.6, PPARg SRC2 recr 15.3, PPARg SRC1 recr 1.5 and SRC2 TRFRET art 1486.

Assay outcomes deposited in PubChem by The Scripps Research Institute Molecular Screening Center.
